# Results published in PubChem BioAssay (NCI).
# About 79,000 compounds went through this panel and 15% of them were active in at least one assay; those are over-represented in the sample as a whole. Values without a mark were called inactive. Calls of active or inactive are those of the source. No stated cut-off is given here; in the data, active means growth inhibition above about 70%; inactive means the rest.
# Tests used:
# [1] = NCI Yeast Anticancer Drug Screen. Data for the wt1 strain (AID 149);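 further: 0% = growth of vehicle-treated wt1 cultures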; details: S. cerevisiae wt1 strain (SPY 50644) growth inhibition, active compounds read high
# How it was run: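 Vehicle-normalised growth inhibition; strain wt1; compound exposure.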
# [2] = NCI Yeast Anticancer Drug Screen. Data for the rad50EPP+ strain (AID 151);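 further: 0% = growth of vehicle-treated control cultures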; details: S. cerevisiae rad50 mutant strain, active compounds read high
# How it was run: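 rad50EPP+ yeast treated with test compounds. Readout: growth vs vehicle control.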
# [3] = NCI Yeast Anticancer Drug Screen. Data for the mgt1 strain (AID 153); details: S. cerevisiae mgt1 mutant growth inhibition, active compounds read high
# How it was run: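 Growth inhibition relative to vehicle controls was scored for the mgt1 yeast strain after compound exposure.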
# [4] = NCI Yeast Anticancer Drug Screen. Data for the rad50 strain (AID 155);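 further: 0% = growth of vehicle-only cultures of the same strain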; details: S. cerevisiae rad50 strain growth inhibition, active compounds read high
# How it was run: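 A DNA repair-deficient yeast mutant serves as the test organism; compound-induced growth inhibition is calculated against vehicle-treated cells.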
# [5] = NCI Yeast Anticancer Drug Screen. Data for the mec2-1 strain (AID 157); details: S. cerevisiae mec2-1 strain, active compounds read high
# How it was run: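 Growth inhibition is read against vehicle-treated controls after compound exposure of the mec2-1 yeast strain, which is defective in DNA damage repair or cell cycle control.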
# [6] = NCI Yeast Anticancer Drug Screen. Data for the sgs1 mgt1 strain (AID 161);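 further: 0% = growth of cultures given vehicle only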; details: S. cerevisiae sgs1 mgt1 strain, active compounds read high
# How it was run: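 Growth of a repair-deficient yeast mutant was monitored after compound treatment and expressed as inhibition relative to vehicle-treated cultures.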
# [7] = NCI Yeast Anticancer Drug Screen. Data for the CLN2oe strain (AID 163);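 further: 0% = growth of vehicle-only control cultures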; details: S. cerevisiae CLN2oe strain, active compounds read high
# How it was run: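 Compound-treated yeast; growth vs vehicle ctrl = % inhibition. Genetically altered strain (cell-cycle control).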
# [8] = NCI Yeast Anticancer Drug Screen. Data for the cln2 rad14 strain (AID 165);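 further: 0% = growth equal to vehicle treated cultures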; details: S. cerevisiae cln2 rad14 strain, active compounds read high
# How it was run: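 Growth inhibition, relative to vehicle-treated controls, is the read-out. The test organism is a yeast strain with defined genetic alterations, cln2 rad14.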
# [9] = NCI Yeast Anticancer Drug Screen. Data for the bub3 strain (AID 167); details: S. cerevisiae bub3 mutant strain, active compounds read high
# How it was run: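 Inhibition values come from growth of compound-treated mutant yeast normalised to vehicle-treated controls.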
# [10] = NCI Yeast Anticancer Drug Screen. Data for the wt2 strain (AID 169);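 further: 0% = growth of vehicle-treated yeast cultures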; details: S. cerevisiae wt2 strain growth inhibition, active compounds read high
# How it was run: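 Compound exposure of yeast; growth compared with vehicle controls; inhibition reported.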
# [11] = NCI Yeast Anticancer Drug Screen. Data for the mlh1 strain (AID 171);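 further: 0% = growth of vehicle-treated control cultures of the same strain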; details: S. cerevisiae mlh1 strain growth inhibition, active compounds read high
# How it was run: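 Compounds are applied to a genetically altered yeast strain, and its growth is compared with that of vehicle-treated cultures to give percent inhibition.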
# [12] = NCI Yeast Anticancer Drug Screen. Data for the sgs1 strain (AID 173);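 further: 0% = growth of vehicle-only control cultures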; details: S. cerevisiae sgs1 mutant, active compounds read high
# How it was run: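 Compounds applied to genetically altered yeast; growth compared with vehicle-treated cultures to give % inhibition.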
# [13] = NCI Yeast Anticancer Drug Screen. Data for the mlh1 rad18 strain (AID 175); details: S. cerevisiae mlh1 rad18 strain growth inhibition, active compounds read high
# How it was run: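 Cells of a genetically altered yeast strain, deficient in DNA damage repair, were treated with compound. Their growth was then compared with that of vehicle-treated cultures to give inhibition.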
# [14] = NCI Yeast Anticancer Drug Screen. Data for the rad18 strain (AID 177); details: S. cerevisiae rad18 mutant growth inhibition, active compounds read high
# How it was run: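 Compounds are applied to a repair-deficient yeast strain, and growth is compared with that of vehicle-treated cultures to give percent inhibition.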
# [15] = at 5.0 µM (retest, dose inferred, filed as 0.5)
# [16] = at 50.0 µM (retest, dose inferred, filed as 5.0)
smiles,measurement,setting,value
O=[N+]([O-])c1ccc2nnnn2c1,growth inhibition,[1]; at 1.2 µM,1%
same,growth inhibition,[1]; at 3.7 µM,2%
same,growth inhibition,[1]; at 11.0 µM,7%
same,growth inhibition,[1]; at 33.0 µM,11%
same,growth inhibition,[1]; at 100.0 µM,19%
same,growth inhibition,[2]; at 1.2 µM,-2%
same,growth inhibition,[2]; at 3.7 µM,-1%
same,growth inhibition,[2]; at 11.0 µM,15%
same,growth inhibition,[2]; at 33.0 µM,50%
same,growth inhibition,[2]; at 100.0 µM,79% (active)
same,growth inhibition,[3]; at 1.2 µM,0%
same,growth inhibition,[3]; at 3.7 µM,2%
same,growth inhibition,[3]; at 11.0 µM,4%
same,growth inhibition,[3]; at 33.0 µM,23%
same,growth inhibition,[3]; at 100.0 µM,18%
same,growth inhibition,[4]; at 1.2 µM,-3%
same,growth inhibition,[4]; at 3.7 µM,-1%
same,growth inhibition,[4]; [15],10%
same,growth inhibition,[4]; at 11.0 µM,3%
same,growth inhibition,[4]; at 33.0 µM,10%
same,growth inhibition,[4]; [16],71% (active)
same,growth inhibition,[4]; at 50.0 µM,75.8% (active)
same,growth inhibition,[4]; at 100.0 µM,21%
same,growth inhibition,[5]; at 1.2 µM,-1%
same,growth inhibition,[5]; at 3.7 µM,2%
same,growth inhibition,[5]; [15],3%
same,growth inhibition,[5]; at 11.0 µM,4%
same,growth inhibition,[5]; at 33.0 µM,12%
same,growth inhibition,[5]; [16],23%
same,growth inhibition,[5]; at 50.0 µM,43.9%
same,growth inhibition,[5]; at 100.0 µM,43%
same,growth inhibition,[6]; [15],29%
same,growth inhibition,[6]; [16],86% (active)
same,growth inhibition,[6]; at 50.0 µM,60.8%
same,growth inhibition,[7]; at 1.2 µM,-5%
same,growth inhibition,[7]; at 3.7 µM,1%
same,growth inhibition,[7]; at 11.0 µM,-1%
same,growth inhibition,[7]; at 33.0 µM,-7%
same,growth inhibition,[7]; at 100.0 µM,1%
same,growth inhibition,[8]; [15],2%
same,growth inhibition,[8]; [16],28%
same,growth inhibition,[8]; at 50.0 µM,29.9%
same,growth inhibition,[9]; at 1.2 µM,-3%
same,growth inhibition,[9]; at 3.7 µM,-1%
same,growth inhibition,[9]; [15],21%
same,growth inhibition,[9]; at 11.0 µM,1%
same,growth inhibition,[9]; at 33.0 µM,3%
same,growth inhibition,[9]; [16],78% (active)
same,growth inhibition,[9]; at 50.0 µM,34%
same,growth inhibition,[9]; at 100.0 µM,21%
same,growth inhibition,[10]; at 1.2 µM,0%
same,growth inhibition,[10]; at 3.7 µM,1%
same,growth inhibition,[10]; at 11.0 µM,7%
same,growth inhibition,[10]; at 33.0 µM,14%
same,growth inhibition,[10]; at 100.0 µM,25%
same,growth inhibition,[11]; at 1.2 µM,0%
same,growth inhibition,[11]; at 3.7 µM,1%
same,growth inhibition,[11]; at 11.0 µM,4%
same,growth inhibition,[11]; at 33.0 µM,14%
same,growth inhibition,[11]; at 100.0 µM,34%
same,growth inhibition,[12]; at 1.2 µM,1%
same,growth inhibition,[12]; at 3.7 µM,7%
same,growth inhibition,[12]; at 11.0 µM,15%
same,growth inhibition,[12]; at 33.0 µM,30%
same,growth inhibition,[12]; at 100.0 µM,72% (active)
same,growth inhibition,[13]; [15],78% (active)
same,growth inhibition,[13]; [16],93% (active)
same,growth inhibition,[13]; at 50.0 µM,61.8%
same,growth inhibition,[14]; at 1.2 µM,1%
same,growth inhibition,[14]; at 3.7 µM,2%
same,growth inhibition,[14]; at 11.0 µM,-2%
same,growth inhibition,[14]; at 33.0 µM,25%
same,growth inhibition,[14]; at 100.0 µM,55%
Oc1ccc(Cc2nccc3cc(O)c(O)cc23)cc1O,growth inhibition,[1]; at 1.2 µM,-9%
same,growth inhibition,[1]; at 3.7 µM,2%
same,growth inhibition,[1]; at 11.0 µM,3%
same,growth inhibition,[1]; at 33.0 µM,19%
same,growth inhibition,[1]; at 100.0 µM,66%
same,growth inhibition,[2]; at 1.2 µM,16%
same,growth inhibition,[2]; at 3.7 µM,31%
same,growth inhibition,[2]; at 11.0 µM,22%
same,growth inhibition,[2]; at 33.0 µM,24%
same,growth inhibition,[2]; at 100.0 µM,33%
same,growth inhibition,[4]; at 1.2 µM,3%
same,growth inhibition,[4]; at 3.7 µM,-6%
same,growth inhibition,[4]; [15],47%
same,growth inhibition,[4]; at 11.0 µM,7%
same,growth inhibition,[4]; at 33.0 µM,11%
same,growth inhibition,[4]; [16],66%
same,growth inhibition,[4]; at 50.0 µM,48.9%
same,growth inhibition,[4]; at 100.0 µM,28%
same,growth inhibition,[5]; at 1.2 µM,21%
same,growth inhibition,[5]; at 3.7 µM,28%
same,growth inhibition,[5]; [15],46%
same,growth inhibition,[5]; at 11.0 µM,33%
same,growth inhibition,[5]; at 33.0 µM,47%
same,growth inhibition,[5]; [16],73% (active)
same,growth inhibition,[5]; at 50.0 µM,-25.4%
same,growth inhibition,[5]; at 100.0 µM,77% (active)
same,growth inhibition,[6]; [15],-1%
same,growth inhibition,[6]; [16],35%
same,growth inhibition,[6]; at 50.0 µM,16.4%
same,growth inhibition,[7]; at 1.2 µM,14%
same,growth inhibition,[7]; at 3.7 µM,11%
same,growth inhibition,[7]; at 11.0 µM,24%
same,growth inhibition,[7]; at 33.0 µM,27%
same,growth inhibition,[7]; at 100.0 µM,55%
same,growth inhibition,[9]; at 1.2 µM,34%
same,growth inhibition,[9]; at 3.7 µM,46%
same,growth inhibition,[9]; [15],20%
same,growth inhibition,[9]; at 11.0 µM,57%
same,growth inhibition,[9]; at 33.0 µM,68%
same,growth inhibition,[9]; [16],59%
same,growth inhibition,[9]; at 50.0 µM,28.6%
same,growth inhibition,[9]; at 100.0 µM,79% (active)
same,growth inhibition,[10]; at 1.2 µM,-9%
same,growth inhibition,[10]; at 3.7 µM,16%
same,growth inhibition,[10]; at 11.0 µM,31%
same,growth inhibition,[10]; at 33.0 µM,41%
same,growth inhibition,[10]; at 100.0 µM,70% (active)
same,growth inhibition,[11]; at 1.2 µM,-2%
same,growth inhibition,[11]; at 3.7 µM,11%
same,growth inhibition,[11]; at 11.0 µM,18%
same,growth inhibition,[11]; at 33.0 µM,32%
same,growth inhibition,[11]; at 100.0 µM,65%
same,growth inhibition,[12]; at 1.2 µM,40%
same,growth inhibition,[12]; at 3.7 µM,37%
same,growth inhibition,[12]; at 11.0 µM,42%
same,growth inhibition,[12]; at 33.0 µM,52%
same,growth inhibition,[12]; at 100.0 µM,73% (active)
same,growth inhibition,[13]; [15],33%
same,growth inhibition,[13]; [16],66%
same,growth inhibition,[13]; at 50.0 µM,53.1%
same,growth inhibition,[14]; at 1.2 µM,-10%
same,growth inhibition,[14]; at 3.7 µM,4%
same,growth inhibition,[14]; at 11.0 µM,14%
same,growth inhibition,[14]; at 33.0 µM,5%
same,growth inhibition,[14]; at 100.0 µM,14%
